Results taken from paper PMC7862700, “An all-to-all approach to the identification of sequence-specific readers for epigenetic DNA modifications on cytosine”.

How the values were obtained:
Test in all cases: DAPPL (digital affinity profiling via proximity ligation, sequencing); 10 mM Tris-HCl pH 7.5, 50 mM NaCl, 1 mM DTT, 4% glycerol, room temperature, 30 min; GST-TFs on glutathione beads, 16-mer random dsDNA library, 0.1% formaldehyde crosslink after washing; high values mean tight binding
Settings in all cases: protein: recombinant; tags: N-terminal GST; dsDNA, one strand shown
FLI1 = target: T1, FLI1 (Homo sapiens, UniProt Q01543 1-452)
T1 sequence: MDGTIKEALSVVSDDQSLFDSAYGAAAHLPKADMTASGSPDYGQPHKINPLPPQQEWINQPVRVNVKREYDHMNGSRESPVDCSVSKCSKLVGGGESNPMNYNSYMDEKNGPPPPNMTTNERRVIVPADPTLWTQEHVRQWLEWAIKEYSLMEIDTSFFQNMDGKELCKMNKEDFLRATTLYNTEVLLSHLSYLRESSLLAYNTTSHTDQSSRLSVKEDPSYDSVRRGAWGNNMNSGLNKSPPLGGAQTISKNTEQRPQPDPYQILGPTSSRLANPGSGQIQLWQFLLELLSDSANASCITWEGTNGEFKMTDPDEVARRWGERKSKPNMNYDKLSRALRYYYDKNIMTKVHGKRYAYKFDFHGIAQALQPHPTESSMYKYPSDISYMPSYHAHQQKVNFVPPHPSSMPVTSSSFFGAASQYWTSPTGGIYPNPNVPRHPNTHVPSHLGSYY
In short: (§1)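 After expression in yeast as GST fusions, human transcription factors were bound to glutathione beads, DNA-barcoded and mixed with a tag-only sample. The pools were incubated with 200 nmole of a 16-mer random double-stranded DNA library in Tris/NaCl/DTT/glycerol buffer (30 min, room temperature), washed and crosslinked with 0.1% formaldehyde. Proximity ligation with BsaI/T4 ligase ran for 1 h at 37 °C, before PCR amplification and sequencing on an Illumina NextSeq500. Binding signal is a hexamer's read frequency for a factor divided by its frequency for the tag-only sample.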

ELK1 = target: T2, ELK1 (Homo sapiens, UniProt P19419 1-428)
T2 sequence: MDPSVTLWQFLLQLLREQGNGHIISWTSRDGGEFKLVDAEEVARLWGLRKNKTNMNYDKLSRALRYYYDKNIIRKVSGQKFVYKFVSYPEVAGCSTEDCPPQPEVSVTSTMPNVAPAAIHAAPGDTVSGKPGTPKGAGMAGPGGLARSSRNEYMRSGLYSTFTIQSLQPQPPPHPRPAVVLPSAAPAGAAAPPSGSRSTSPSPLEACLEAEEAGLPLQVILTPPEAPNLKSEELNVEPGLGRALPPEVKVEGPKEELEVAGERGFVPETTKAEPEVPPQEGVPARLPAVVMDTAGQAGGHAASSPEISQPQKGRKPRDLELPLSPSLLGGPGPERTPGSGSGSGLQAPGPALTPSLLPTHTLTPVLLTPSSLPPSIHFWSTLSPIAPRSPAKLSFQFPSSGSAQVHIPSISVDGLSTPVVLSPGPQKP
In short: as §1

GABPA = target: T3, GABPA (Homo sapiens, UniProt Q06546 1-454)
T3 sequence: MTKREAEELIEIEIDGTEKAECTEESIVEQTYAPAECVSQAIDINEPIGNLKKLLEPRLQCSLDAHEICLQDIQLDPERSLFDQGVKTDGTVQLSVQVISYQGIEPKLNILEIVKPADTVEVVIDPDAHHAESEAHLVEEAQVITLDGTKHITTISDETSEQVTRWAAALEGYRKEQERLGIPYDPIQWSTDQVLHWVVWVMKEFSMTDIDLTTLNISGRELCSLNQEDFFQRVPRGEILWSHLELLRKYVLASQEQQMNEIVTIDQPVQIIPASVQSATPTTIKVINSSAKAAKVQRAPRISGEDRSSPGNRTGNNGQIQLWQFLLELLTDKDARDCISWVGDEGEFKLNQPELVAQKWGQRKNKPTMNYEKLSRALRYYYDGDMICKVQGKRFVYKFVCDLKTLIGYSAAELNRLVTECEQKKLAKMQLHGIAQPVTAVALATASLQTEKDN
In short: as §1

ERG = target: T4, ERG (Homo sapiens, UniProt P11308 1-479)
T4 sequence: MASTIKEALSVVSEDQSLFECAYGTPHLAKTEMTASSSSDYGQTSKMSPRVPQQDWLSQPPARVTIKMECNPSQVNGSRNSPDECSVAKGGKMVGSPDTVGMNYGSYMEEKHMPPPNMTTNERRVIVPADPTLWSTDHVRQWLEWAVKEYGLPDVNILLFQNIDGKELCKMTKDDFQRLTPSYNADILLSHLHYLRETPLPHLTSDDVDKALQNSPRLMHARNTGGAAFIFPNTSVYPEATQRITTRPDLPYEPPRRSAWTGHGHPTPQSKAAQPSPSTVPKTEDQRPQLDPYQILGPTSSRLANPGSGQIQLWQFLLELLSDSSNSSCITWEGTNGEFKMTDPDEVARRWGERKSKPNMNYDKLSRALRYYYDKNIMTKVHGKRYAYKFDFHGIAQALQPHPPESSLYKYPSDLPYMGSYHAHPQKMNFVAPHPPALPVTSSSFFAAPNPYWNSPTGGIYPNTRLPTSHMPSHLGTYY
In short: as §1

ELF1 = ELF1 (Homo sapiens, UniProt P32519 1-619)
In short: as §1

EHF = target: T5, EHF (Homo sapiens, UniProt Q9NZC4 1-300)
T5 sequence: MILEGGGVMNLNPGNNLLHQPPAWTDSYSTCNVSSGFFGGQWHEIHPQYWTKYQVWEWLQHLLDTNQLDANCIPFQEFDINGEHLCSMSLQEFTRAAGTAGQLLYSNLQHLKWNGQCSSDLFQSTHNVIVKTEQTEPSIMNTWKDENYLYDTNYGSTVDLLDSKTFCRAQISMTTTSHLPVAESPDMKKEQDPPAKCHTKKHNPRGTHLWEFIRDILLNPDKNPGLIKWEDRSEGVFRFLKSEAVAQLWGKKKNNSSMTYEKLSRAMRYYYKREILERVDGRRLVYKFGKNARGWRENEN
In short: as §1

SPI1 = SPI1 (Homo sapiens, UniProt P17947 1-270)
In short: as §1

SPIB = SPIB (Homo sapiens, UniProt Q01892 1-262)
In short: as §1

ELK3 = target: T6, ELK3 (Homo sapiens, UniProt P41970 1-407)
T6 sequence: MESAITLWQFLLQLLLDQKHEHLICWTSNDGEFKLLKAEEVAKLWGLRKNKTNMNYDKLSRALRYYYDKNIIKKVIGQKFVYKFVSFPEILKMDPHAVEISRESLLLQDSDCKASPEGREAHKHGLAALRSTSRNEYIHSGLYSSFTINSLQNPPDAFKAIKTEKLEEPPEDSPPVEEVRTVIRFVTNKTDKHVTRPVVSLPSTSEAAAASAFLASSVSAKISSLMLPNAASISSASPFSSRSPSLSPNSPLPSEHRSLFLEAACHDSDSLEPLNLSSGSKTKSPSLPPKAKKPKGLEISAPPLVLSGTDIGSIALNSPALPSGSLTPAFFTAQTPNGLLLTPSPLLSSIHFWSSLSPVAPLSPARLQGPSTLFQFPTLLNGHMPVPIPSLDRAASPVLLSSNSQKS
In short: as §1

Chain of ELF1 (P32519 whole entry): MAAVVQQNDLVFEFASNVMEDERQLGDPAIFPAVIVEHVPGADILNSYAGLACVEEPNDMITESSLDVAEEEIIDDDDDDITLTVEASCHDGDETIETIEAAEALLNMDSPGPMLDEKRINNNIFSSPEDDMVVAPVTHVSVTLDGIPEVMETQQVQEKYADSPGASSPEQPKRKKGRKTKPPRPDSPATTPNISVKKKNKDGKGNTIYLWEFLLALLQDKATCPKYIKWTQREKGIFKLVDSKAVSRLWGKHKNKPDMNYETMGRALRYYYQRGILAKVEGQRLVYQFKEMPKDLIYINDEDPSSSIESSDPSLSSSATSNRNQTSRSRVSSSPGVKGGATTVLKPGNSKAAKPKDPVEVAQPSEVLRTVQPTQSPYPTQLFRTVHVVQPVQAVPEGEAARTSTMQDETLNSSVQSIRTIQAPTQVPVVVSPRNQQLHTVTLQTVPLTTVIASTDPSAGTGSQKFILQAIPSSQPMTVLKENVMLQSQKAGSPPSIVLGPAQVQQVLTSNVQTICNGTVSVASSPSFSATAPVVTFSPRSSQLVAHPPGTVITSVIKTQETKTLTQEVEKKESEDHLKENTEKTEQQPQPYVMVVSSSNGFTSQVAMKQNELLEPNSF
Chain of SPIB (Q01892 whole entry): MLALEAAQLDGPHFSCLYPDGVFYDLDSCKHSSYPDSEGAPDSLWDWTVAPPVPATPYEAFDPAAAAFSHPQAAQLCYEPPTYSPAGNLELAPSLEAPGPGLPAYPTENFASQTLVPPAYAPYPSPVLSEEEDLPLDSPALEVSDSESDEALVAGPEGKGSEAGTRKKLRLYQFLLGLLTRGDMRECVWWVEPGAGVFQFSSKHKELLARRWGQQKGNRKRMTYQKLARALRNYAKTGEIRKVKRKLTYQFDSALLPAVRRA

| Sequence | binding signal (FLI1) | binding signal (ELK1) | binding signal (GABPA) | binding signal (ERG) | binding signal (ELF1) | binding signal (EHF) | binding signal (SPI1) | binding signal (SPIB) | binding signal (ELK3) |
| --- | --- | --- | --- | --- | --- | --- | --- | --- | --- |
| CCAATT | 1.2 fold enrichment (6-mer frequency, TF over GST control) | 1.24 fold enrichment (6-mer frequency, TF over GST control) | 1.25 fold enrichment (6-mer frequency, TF over GST control) | 1.24 fold enrichment (6-mer frequency, TF over GST control) | 1.16 fold enrichment (6-mer frequency, TF over GST control) | 1.25 fold enrichment (6-mer frequency, TF over GST control) | 1.23 fold enrichment (6-mer frequency, TF over GST control) | 1.28 fold enrichment (6-mer frequency, TF over GST control) | 1.18 fold enrichment (6-mer frequency, TF over GST control) |
| TCTACT | 1.27 fold enrichment (6-mer frequency, TF over GST control) | 1.37 fold enrichment (6-mer frequency, TF over GST control) | 1.43 fold enrichment (6-mer frequency, TF over GST control) | 1.32 fold enrichment (6-mer frequency, TF over GST control) | 1.35 fold enrichment (6-mer frequency, TF over GST control) | 1.35 fold enrichment (6-mer frequency, TF over GST control) | 1.42 fold enrichment (6-mer frequency, TF over GST control) | 1.42 fold enrichment (6-mer frequency, TF over GST control) | 1.28 fold enrichment (6-mer frequency, TF over GST control) |
| ACTATG | 1.23 fold enrichment (6-mer frequency, TF over GST control) | 1.28 fold enrichment (6-mer frequency, TF over GST control) | 1.37 fold enrichment (6-mer frequency, TF over GST control) | 1.19 fold enrichment (6-mer frequency, TF over GST control) | 1.21 fold enrichment (6-mer frequency, TF over GST control) | 1.25 fold enrichment (6-mer frequency, TF over GST control) | 1.14 fold enrichment (6-mer frequency, TF over GST control) | 1.31 fold enrichment (6-mer frequency, TF over GST control) | 1.2 fold enrichment (6-mer frequency, TF over GST control) |
| CGACAA | 1.17 fold enrichment (6-mer frequency, TF over GST control) | 1.09 fold enrichment (6-mer frequency, TF over GST control) | 1.26 fold enrichment (6-mer frequency, TF over GST control) | 1.17 fold enrichment (6-mer frequency, TF over GST control) | 1.21 fold enrichment (6-mer frequency, TF over GST control) | 1.24 fold enrichment (6-mer frequency, TF over GST control) | 1.12 fold enrichment (6-mer frequency, TF over GST control) | 1.2 fold enrichment (6-mer frequency, TF over GST control) | 1.07 fold enrichment (6-mer frequency, TF over GST control) |
| AAATGT | 1.24 fold enrichment (6-mer frequency, TF over GST control) | 1.19 fold enrichment (6-mer frequency, TF over GST control) | 1.25 fold enrichment (6-mer frequency, TF over GST control) | 1.31 fold enrichment (6-mer frequency, TF over GST control) | 1.38 fold enrichment (6-mer frequency, TF over GST control) | 1.32 fold enrichment (6-mer frequency, TF over GST control) | 1.26 fold enrichment (6-mer frequency, TF over GST control) | 1.42 fold enrichment (6-mer frequency, TF over GST control) | 1.37 fold enrichment (6-mer frequency, TF over GST control) |
| ATTTAC | 1.22 fold enrichment (6-mer frequency, TF over GST control) | 1.29 fold enrichment (6-mer frequency, TF over GST control) | 1.23 fold enrichment (6-mer frequency, TF over GST control) | 1.27 fold enrichment (6-mer frequency, TF over GST control) | 1.28 fold enrichment (6-mer frequency, TF over GST control) | 1.33 fold enrichment (6-mer frequency, TF over GST control) | 1.28 fold enrichment (6-mer frequency, TF over GST control) | 1.23 fold enrichment (6-mer frequency, TF over GST control) | 1.21 fold enrichment (6-mer frequency, TF over GST control) |
| TTGGTT | 1.51 fold enrichment (6-mer frequency, TF over GST control) | 1.38 fold enrichment (6-mer frequency, TF over GST control) | 1.45 fold enrichment (6-mer frequency, TF over GST control) | 1.37 fold enrichment (6-mer frequency, TF over GST control) | 1.39 fold enrichment (6-mer frequency, TF over GST control) | 1.4 fold enrichment (6-mer frequency, TF over GST control) | 1.43 fold enrichment (6-mer frequency, TF over GST control) | 1.47 fold enrichment (6-mer frequency, TF over GST control) | 1.43 fold enrichment (6-mer frequency, TF over GST control) |
| TCTTGC | 1.29 fold enrichment (6-mer frequency, TF over GST control) | 1.33 fold enrichment (6-mer frequency, TF over GST control) | 1.28 fold enrichment (6-mer frequency, TF over GST control) | 1.24 fold enrichment (6-mer frequency, TF over GST control) | 1.41 fold enrichment (6-mer frequency, TF over GST control) | 1.31 fold enrichment (6-mer frequency, TF over GST control) | 1.28 fold enrichment (6-mer frequency, TF over GST control) | 1.33 fold enrichment (6-mer frequency, TF over GST control) | 1.55 fold enrichment (6-mer frequency, TF over GST control) |
